Results as given in the supplement of paper PMC6555819.

Experiments:
Experiment in all cases: PBM binding z-score (relative to random genomic background probes); higher = stronger binding; sequences stand for … in GC…GCGATTGACAGCGTAGAATGAAGG
[1] = test system: FXR:RXRa (NR concentration 270 nM, RXRa partner concentration 90 nM)
Procedure, shortened: (§1)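 Each nuclear receptor dimer, without ligand, was incubated for 1 h on custom Agilent 4×180K protein-binding microarrays. Binding was detected with antibodies against each partner (one per run), and scanned fluorescence was regression-normalized. The binding z-scores are referenced to random human genomic background probes.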

[2] = test system: LXRa:RXRa (NR concentration 270 nM, RXRa partner concentration 90 nM)
Procedure, shortened: as §1

[3] = test system: LXRa homodimer (NR concentration 270 nM)
Procedure, shortened: as §1

[4] = test system: LXRb:RXRa (NR concentration 270 nM, RXRa partner concentration 90 nM)
Procedure, shortened: as §1

[5] = test system: LXRb homodimer (NR concentration 270 nM)
Procedure, shortened: as §1

[6] = test system: PPARa:RXRa (NR concentration 270 nM, RXRa partner concentration 90 nM)
Procedure, shortened: as §1

[7] = test system: PPARg:RXRa (NR concentration 180 nM, RXRa partner concentration 90 nM)
Procedure, shortened: as §1

[8] = test system: PPARg:RXRa 270nM:90nM, anti-RXR (NR concentration 270 nM, RXRa partner concentration 90 nM)
Procedure, shortened: as §1

[9] = test system: PPARg:RXRa 30nM:10nM, anti-RXR (NR concentration 30 nM, RXRa partner concentration 10 nM)
Procedure, shortened: as §1

[10] = test system: PPARg:RXRa 90nM:30nM, anti-RXR (NR concentration 90 nM, RXRa partner concentration 30 nM)
Procedure, shortened: as §1

[11] = test system: PPARg:RXRa DBDmut IVT, anti-RXR (DBD mutation: RXRa K156A/R161A, NR concentration 270 nM, RXRa partner concentration 90 nM)
Procedure, shortened: as §1

[12] = test system: PPARg:RXRa IVT, anti-PPARg (NR concentration 270 nM, RXRa partner concentration 90 nM)
Procedure, shortened: as §1

[13] = test system: PPARg DBDmut:RXRa IVT, anti-PPARg (DBD mutation: PPARg1 K132A/R137A, NR concentration 270 nM, RXRa partner concentration 90 nM)
Procedure, shortened: as §1

[14] = test system: PPARg DBDmut IVT, anti-PPARg (DBD mutation: PPARg1 K132A/R137A, NR concentration 270 nM)
Procedure, shortened: as §1

[15] = test system: PPARg homodimer (NR concentration 180 nM)
Procedure, shortened: as §1

[16] = test system: PXR:RXRa (NR concentration 270 nM, RXRa partner concentration 90 nM)
Procedure, shortened: as §1

[17] = test system: PXR homodimer (NR concentration 270 nM)
Procedure, shortened: as §1

[18] = test system: RARa:RXR (NR concentration 270 nM, RXRa partner concentration 90 nM)
Procedure, shortened: as §1

[19] = test system: RARa homodimer (NR concentration 270 nM)
Procedure, shortened: as §1

[20] = test system: RARb:RXRa (NR concentration 270 nM, RXRa partner concentration 90 nM)
Procedure, shortened: as §1

Row | Sequence | PBM binding z-score [1] | PBM binding z-score [2] | PBM binding z-score [3] | PBM binding z-score [4] | PBM binding z-score [5] | PBM binding z-score [6] | PBM binding z-score [7] | PBM binding z-score [8] | PBM binding z-score [9] | PBM binding z-score [10] | PBM binding z-score [11] | PBM binding z-score [12] | PBM binding z-score [13] | PBM binding z-score [14] | PBM binding z-score [15] | PBM binding z-score [16] | PBM binding z-score [17] | PBM binding z-score [18] | PBM binding z-score [19] | PBM binding z-score [20]
1 | CATACAGAGTCAGCTAGGCCAGAGTAGGGACGGC | -0.451 | -0.383 | -0.608 | -0.891 | -0.106 | -0.478 | 0.472 | -0.324 | -0.369 | -0.479 | -0.267 | 0.0883 | 0.15 | 0.197 | -0.174 | -0.875 | -0.632 | -0.635 | -0.132 | 0.148
2 | GCTAGCAGGCCATTTGGGTCACTCTATGACGGGC | 0.0268 | -0.16 | -0.53 | -0.351 | -0.817 | 0.925 | 0.594 | 0.327 | -0.547 | -0.167 | 2.04 | 2.04 | -0.319 | -0.713 | -0.345 | 0.138 | -0.0419 | 0.546 | -0.641 | 1.27
3 | AGTCAAGGTTCAGGACGAGGTAACGTAAAGCACG | 2.68 | 1.82 | 0.192 | 1.05 | -0.0826 | 2.34 | 1.97 | 2.16 | 0.624 | 1.34 | -0.591 | 0.701 | -0.373 | 0.579 | 0.61 | 1.35 | 0.133 | 1.95 | 0.0883 | 2.38
4 | TCTGCTAGGTCAGTTGGTCAGCTCACGAGCTGCC | 1.02 | 0.925 | -0.62 | 0.62 | 0.255 | 1.53 | 0.508 | 1.87 | 1.28 | 1.87 | 3.21 | 3.07 | 0.484 | 0.713 | -0.202 | 0.341 | -1.06 | 0.601 | -1.19 | 3.18
5 | ATCTCTAGGTAACAAGTTCAATGAAAGAGAGGAC | 1.38 | 1.5 | 1.01 | 1.42 | 1.28 | 2.44 | 2.44 | 2.87 | 1.22 | 2.61 | 3.6 | 3.31 | 1.41 | 1.75 | 1.45 | 2.68 | 3.18 | 1.75 | 1.83 | 2.18
6 | GATACAGGGTTAAGGCCAGAGTACGCGTATTGAT | 1.24 | 0.758 | -0.124 | 0.741 | -0.621 | 2.23 | 1.45 | 1.5 | 0.167 | 0.884 | 0.369 | 1.16 | 0.272 | -0.564 | 0.996 | 0.615 | 0.108 | 1.28 | 0.426 | 1.7
7 | CGAACTAGGTCAGAACAGGGCAGTGAAGGATGAT | 1.43 | 0.861 | -0.154 | 0.436 | -0.443 | 3.09 | 5.03 | 4.3 | 1.73 | 3.33 | 7.23 | 7.22 | 1.72 | -0.191 | 1.19 | 1.26 | 0.00717 | 0.81 | 0.0682 | 3.15
8 | CTCGAAATGTCGTGCTCAGGTGAGTATACCAAAC | 0.0674 | -0.048 | -0.175 | -0.182 | 0.0146 | -0.0536 | -0.165 | -0.324 | 0.0529 | -0.0106 | -0.127 | 0.323 | 0.0105 | 0.169 | -0.101 | -0.206 | -0.0833 | 0.0583 | 0.245 | 0.417
9 | TCATATGGGTAAACAGGTGAAAGTCCGTAAGTTA | 0.13 | 0.314 | -0.0837 | 0.449 | -0.731 | 1.85 | 2.04 | 2.98 | 2.52 | 2.89 | 4.06 | 3.99 | 0.27 | 0.486 | 0.322 | 0.505 | 0.00205 | 0.571 | -0.0494 | 0.316
10 | TCATATAGGTAACGGTGAAAGTCGAACGATATGA | 0.511 | 0.386 | -0.274 | 0.302 | -0.326 | 1.52 | 1.63 | 2.54 | 3.34 | 2.78 | 4.89 | 4.04 | 1.45 | 1.23 | -0.0318 | 0.0146 | -0.0521 | 0.23 | 0.533 | 0.479
11 | ACTTACGGGTCAACGATGTTATAGCACGCGTATA | 6.28 | 4.04 | 0.405 | 3.64 | 0.787 | 5.53 | 4.83 | 5.13 | 2.07 | 3.75 | 3.44 | 3.78 | 1.72 | 1.54 | 2.59 | 3.49 | 0.444 | 4.41 | 0.951 | 4.09
12 | TCGAGTAAGTTAGTCGGGGCATTCAGCCAACATA | -1.52 | -0.541 | -0.717 | -0.128 | -0.869 | 0.00256 | -0.588 | 0.158 | 0.928 | 0.486 | 0.848 | -0.156 | -0.534 | -0.684 | -0.634 | -0.346 | -0.239 | -0.154 | -0.863 | -0.272
13 | GATACAGAGTCAAGGCCAGAGTACGCGTATTGAT | -0.608 | -0.442 | -0.531 | -0.627 | -0.712 | -0.293 | 0.646 | -0.0744 | -0.0806 | -0.0588 | -0.108 | -0.0303 | 0.127 | -0.418 | -0.301 | -0.285 | -0.253 | -0.181 | -1.07 | 0.288
14 | TGAATGAGGTTAAAGATCAGGGACCGTGGCGTCG | 2.75 | 2.5 | -0.345 | 1.45 | 0.253 | 4.71 | 5.75 | 6.16 | 5.21 | 6.9 | 1.93 | 3.65 | 0.741 | 0.491 | 1.52 | 1.94 | -0.23 | 2.91 | 0.149 | 1.96
15 | ATCTCTAGGTACAAGTTCAGTGAATCCCGAGGAT | 0.207 | 0.339 | 0.332 | 0.411 | 0.905 | 2.42 | 3.28 | 4.58 | 3.23 | 4.51 | 0.163 | 1.47 | 0.611 | 0.766 | 0.56 | 1.92 | 1.54 | 0.393 | 0.103 | 1.66
16 | TCGAGTAGGTTACTAATGGGGCATTCAGCTTTCT | -0.458 | 2.4 | -0.454 | 1.24 | -0.917 | 0.717 | -0.149 | 0.701 | 0.939 | 0.928 | 3.02 | 2.39 | 0.0923 | -0.475 | -0.0554 | 0.00033 | -0.441 | 0.224 | -0.684 | 0.494
17 | CGTCAACGTTCAAGGTAACGTAACAGAAAGCAGC | -0.152 | -0.339 | -0.374 | -0.129 | -0.566 | -0.0131 | 0.721 | -0.237 | -0.128 | -0.193 | -0.333 | 0.375 | -0.0516 | -0.229 | -0.442 | -0.292 | -0.379 | -0.0345 | -0.412 | 0.89
18 | CGAGACAGGTGAAAGGTAACTCAGTCTGGTACGC | 0.533 | 0.602 | -0.513 | 0.732 | -0.851 | 3.47 | 5.43 | 6.27 | 4.23 | 6.7 | 1.78 | 2.95 | 0.301 | -1.14 | 1.05 | 0.75 | -0.102 | 1.92 | -0.282 | 1.19
